This is an account of results in PubChem BioAssay (Tox21).

Each structure is given as a SMILES string. Records with an inconclusive call do not appear. Calls of active or inactive are those of the source. Unless noted, calls come from the whole dose curve; as a rule, active = well fitted curve in the direction sought with a large enough effect in the repeat runs; inconclusive = weak or mixed curves; inactive = no such curve, though single readings can be large; an effect the other way counts as inactive or inconclusive.

The target in experiment [1] is Estrogen receptor beta (Homo sapiens) (UniProt Q92731). As to the kind of experiment: qHTS assay to identify small molecule agonists of the estrogen receptor beta (ER-beta) signaling pathway (AID 1259377; active = well fitted activation curve with a large enough effect in the signal ratio in the repeat runs, not every such curve was filed as active; the % refers to the signal ratio; note: potency is the fitted concentration of half-maximal effect). In a few lines: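 Screening used GripTite ER-beta-UAS-bla cells held in 2% charcoal-stripped FBS medium. After overnight (16 hr) compound incubation at 37C, beta-lactamase activity was detected with a FRET substrate by fluorescence.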

For experiment [2] the target is unchanged. The experiment in a line: qHTS assay to identify small molecule antagonists of the estrogen receptor beta (ER-beta) signaling pathway (AID 1259378; active = well fitted inhibition curve with a large enough effect in the signal ratio in the repeat runs, not every such curve was filed as active; the % refers to the signal ratio). In a few lines:
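Antagonist mode: compounds added to beta-lactamase reporter HEK293T ER-beta-UAS cells stimulated with E2 (1nM final), 16 hr at 37C. LiveBLAzer B/G FRET substrate, 2 hours room temperature, fluorescence read-out.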

Experiment [3] can be described thus: qHTS assay to identify small molecule agonists of the androgen receptor (AR) signaling pathway in the presence of an antagonist - cell viability counter screen (AID 1259379).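 Note: MDA-kb2 human breast cancer cells carrying an MMTV luciferase reporter; series mostly up to about 92 µM; nearly all actives have a fitted effect of over 25% in size.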 In a few lines:
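Counter screen for cell viability run in parallel with the AR agonist-mode luciferase assay. MDA-kb2 cells were co-treated with nilutamide (3.0uM final) and compounds, then incubated 16 hr at 37C, and CellTiter-Fluor fluorescence was measured.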
In general terms: Quantitative high-throughput screening tests each substance at several concentrations.

Experiment [4] concerns the target Androgen receptor (Homo sapiens) (UniProt P10275). As to the kind of experiment: qHTS assay to identify small molecule agonists of the androgen receptor (AR) signaling pathway in the presence of an antagonist (AID 1259381; calls by dose curve; note: nearly all actives have a fitted effect of over 15% in size). In a few lines: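 AR antagonist background: nilutamide 3.0uM final. Cell line: MDA-kb2, MMTV-driven luciferase, responsive to both AR and GR. Exposure 16hr, 37C, no CO2; ONE-Glo luminescence.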

The nature of experiment [5]: qHTS assay to identify small molecule antagonists of the estrogen receptor beta (ER-beta) signaling pathway - cell viability counter screen (AID 1259382).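 Note: HEK293T cells carrying ER-beta-UAS-bla reporter stimulated with estradiol; series mostly up to about 92 µM; nearly all actives have a fitted effect of over 55% in size.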 In short, it runs like this:
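HEK293T ER-beta-UAS-bla, 2% charcoal-stripped FBS; compounds + 1nM E2 16 hr 37C; CellTiter-Glo luminescence, 30 min RT.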

Experiment [6] concerns the target Estrogen receptor (Homo sapiens) (UniProt P03372). The experiment in a line: qHTS assay to identify small molecule agonists of the estrogen receptor alpha (ER-alpha) signaling pathway in the presence of an antagonist (AID 1259383; calls by dose curve; note: nearly all actives have a fitted effect of over 15% in size; note: potency is the fitted concentration of half-maximal effect; for activation: top concentration of the series differs between compounds). In short, it runs like this: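 ER-alpha agonism measured under antagonist challenge: 10.0nM ICI-182,780 (final) plus compound, 15 concentrations, 22hr, VM7Luc4E2 ERE-luciferase cells. Read by luminescence.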

The target of experiment [7] is Thyrotropin receptor (Homo sapiens) (UniProt P16473). The experiment in a line: qHTS assay to identify small molecule antagonists of the thyroid stimulating hormone receptor (TSHR) signaling pathway (AID 1259385; calls by dose curve; note: nearly all actives have a fitted effect of over 20% in size). In short, it runs like this: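 Antagonist mode: compound-treated TSHR-expressing HEK293 cells were stimulated with 1.5 ng/mL TSH (final) in presence of Ro20-1724 for 30 min at RT. HTRF cAMP detection after 1 h; each compound tested at 15 concentrations, triplicate.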

A short description of experiment [8]: qHTS assay to identify small molecule agonists of the estrogen receptor alpha (ER-alpha) signaling pathway in the presence of an antagonist - cell viability counter screen (AID 1259386).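 Note: cells exposed to compounds for 22 h at 37 °C before the viability read; nearly all actives have a fitted effect of over 30% in size.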 Note: potency is the fitted concentration of half-maximal effect. In a few lines: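 Steps: 5-day stripped-FBS culture; seed and incubate 24hr; add ICI-182,780 (10.0nM final); pin 15-point compound titration; incubate 22hr at 37C; add CellTiter-Fluor at 21hr; read fluorescence.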

The target in experiment [9] is Progesterone receptor (Homo sapiens) (UniProt P06401). As to the kind of experiment: qHTS assay to identify small molecule agonists of the progesterone receptor (PR) signaling pathway (AID 1346784; calls by dose curve; note: nearly all actives have a fitted effect of over 30% in size). In short, it runs like this:
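Seed PR-UAS-bla HEK 293T cells (2% charcoal-stripped FBS), incubate 6 hr at 37C; add compounds in DMSO, 16 hr at 37C; add LiveBLAzer B/G substrate, 2 hr RT; read fluorescence intensity.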

The target is the same in experiment [10]. The experiment in a line: qHTS assay to identify small molecule antagonists of the progesterone receptor (PR) signaling pathway (AID 1346795; active = well fitted inhibition curve with a large enough effect in the signal ratio in the repeat runs, not every such curve was filed as active; the % refers to the signal ratio; note: potency is the fitted concentration of half-maximal effect). In a few lines: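 Screening used a GripTite HEK293T line with PR-responsive UAS-beta-lactamase. Cells were challenged with compound in the presence of 1 nM R5020 final for 16 hr at 37C; B/G FRET substrate, 2 hr room temperature, fluorescence.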

Experiment [11] can be described thus: qHTS assay to identify small molecule antagonists of the TGF-beta/Smad signaling pathway - cell viability counter screen (AID 1346824). Note: nearly all actives have a fitted effect of over 50% in size. In short, it runs like this: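 Cytotoxicity counter-screen run in the same wells as the beta-lactamase Smad reporter read: CellTiter-Glo luminescence after 30 min at room temperature. HEK 293T SBE-bla cells had 5 hr compound exposure at 37 C with TGF-beta1 (0.25 ng/mL stock).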

A short description of experiment [12]: qHTS assay to identify small molecule agonists of the TGF-beta/Smad signaling pathway - cell viability counter screen (AID 1346829). Note: top concentration of the series differs between compounds; nearly all actives have a fitted effect of over 45% in size. In short, it runs like this: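 After overnight seating at 37 C and 5% CO2, reporter cells got compounds for 5 hr and FRET substrate for 2 hr; cell viability then came from CellTiter-Glo luminescence.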
A short description of experiment [13]: qHTS assay to identify small molecule agonists of the TGF-beta/Smad signaling pathway (AID 1346859; active = well fitted activation curve with a large enough effect in the signal ratio in the repeat runs, not every such curve was filed as active; the % refers to the signal ratio; note: series mostly up to about 77 µM). In short, it runs like this: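 Beta-lactamase reporter activity downstream of Smad binding elements was measured in stably transfected HEK 293T cells; compounds were incubated for 5 hr, substrate for 2 hr at room temperature.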
In experiment [14] the target is Thyrotropin-releasing hormone receptor (Homo sapiens) (UniProt P34981). The experiment in a line: qHTS assay to identify small molecule antagonists of the thyrotropin-releasing hormone receptor (TRHR) signaling pathway (AID 1346877; active = well fitted inhibition curve with a large enough effect in the repeat runs, not every such curve was filed as active; note: series mostly up to about 51 µM). In a few lines: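 Human TRHR in HEK293 cells; inhibition of the intracellular calcium rise triggered by 1 nM TRH was followed by fluorescence over 3 min. Compounds were run at 15 concentrations, three replicates each.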

For experiment [15] the target is unchanged. The experiment in a line: qHTS assay to identify small molecule agonists of the thyrotropin-releasing hormone receptor (TRHR) signaling pathway (AID 1346891; calls by dose curve;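 note: HEK293 cells expressing TRHR with calcium dye readout; series mostly up to about 58 µM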). In a few lines:
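Overnight-plated (18 h, 37 °C, 5% CO2) TRHR-Hek293 cells; 2 h calcium dye at 37 °C; compound in DMSO; 3-min kinetic fluorescence read.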

Experiment [16] in a line: qHTS assay to identify small molecule antagonists of the sonic hedgehog signaling (Shh) pathway (AID 1259369; calls by dose curve; note: nearly all actives have a fitted effect of over 45% in size). In short, it runs like this: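 Gli1 transcriptional reporter (firefly Luc) in NIH/3T3 background, conditioned-medium activated. 24hr exposure, luminescence endpoint.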
The nature of experiment [17]: qHTS assay to identify small molecule agonists or antagonists of the thyroid stimulating hormone receptor (TSHR) signaling pathway - wild type cell line counter screen (AID 1259384; calls by dose curve). In a few lines: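 Counter screen in untransfected Hek293: compounds (15-point titration, triplicate) plus phosphodiesterase inhibitor Ro20-1724 added after 18 h plating; 30 min RT. Intracellular cAMP via competitive d2/cryptate immunoassay, 1 h incubation.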

Experiment [18] can be described thus: qHTS assay to identify small molecule antagonists of the progesterone receptor (PR) signaling pathway - cell viability counter screen (AID 1346798). Note: nearly all actives have a fitted effect of over 50% in size. Note: potency is the fitted concentration of half-maximal effect. In short, it runs like this:
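Measures cytotoxicity in parallel with the PR antagonist reporter read: HEK293T PR-UAS-bla cells get compound and R5020 for 16 hr, and remaining viable cells are quantified by CellTiter-Glo luminescence.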

Experiment [19] is described as follows: qHTS assay to identify small molecule agonists of the progesterone receptor (PR) signaling pathway - cell viability counter screen (AID 1346799; calls by dose curve; note: nearly all actives have a fitted effect of over 45% in size). In a few lines:
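Using the same plates as the PR reporter screen, HEK293T PR-UAS-bla cells received compounds for 16 hr at 37C and were then lysed with CellTiter-Glo; luminescence was read 30 min later at room temperature.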

Experiment [20] in a line: qHTS assay to identify small molecule agonists of the estrogen receptor beta (ER-beta) signaling pathway - cell viability counter screen (AID 1259380). Note: nearly all actives have a fitted effect of over 30% in size. Note: potency is the fitted concentration of half-maximal effect. In short, it runs like this:
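In this qHTS counter screen, HEK293T cells carrying an ER-beta/UAS beta-lactamase reporter, grown in 2% charcoal-stripped FBS, received compound for 16 hr; ATP-based CellTiter-Glo luminescence was then read after 30 min at room temperature.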

Thyrotropin receptor (Homo sapiens), sequence (P16473 whole entry, looked up): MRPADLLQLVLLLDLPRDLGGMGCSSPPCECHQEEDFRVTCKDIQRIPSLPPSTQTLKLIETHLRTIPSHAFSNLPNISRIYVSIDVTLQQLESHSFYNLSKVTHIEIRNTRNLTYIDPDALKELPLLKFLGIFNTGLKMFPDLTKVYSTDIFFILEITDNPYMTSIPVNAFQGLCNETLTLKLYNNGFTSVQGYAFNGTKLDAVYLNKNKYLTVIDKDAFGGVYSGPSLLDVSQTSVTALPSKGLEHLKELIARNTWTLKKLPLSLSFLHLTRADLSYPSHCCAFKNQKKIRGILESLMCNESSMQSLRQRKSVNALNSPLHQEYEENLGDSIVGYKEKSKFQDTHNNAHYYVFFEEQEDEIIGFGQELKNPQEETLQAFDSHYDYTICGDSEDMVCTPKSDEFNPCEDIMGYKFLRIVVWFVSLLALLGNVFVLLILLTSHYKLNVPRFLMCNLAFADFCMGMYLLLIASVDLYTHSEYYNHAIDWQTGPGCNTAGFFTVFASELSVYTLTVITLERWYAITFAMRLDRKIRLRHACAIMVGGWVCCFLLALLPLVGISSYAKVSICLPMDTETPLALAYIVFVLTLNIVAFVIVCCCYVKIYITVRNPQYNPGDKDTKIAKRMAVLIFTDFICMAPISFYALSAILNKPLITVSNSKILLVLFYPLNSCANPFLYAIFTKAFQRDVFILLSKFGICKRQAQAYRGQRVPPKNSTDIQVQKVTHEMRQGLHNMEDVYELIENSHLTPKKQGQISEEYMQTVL
Progesterone receptor (Homo sapiens), sequence (P06401 whole entry, looked up): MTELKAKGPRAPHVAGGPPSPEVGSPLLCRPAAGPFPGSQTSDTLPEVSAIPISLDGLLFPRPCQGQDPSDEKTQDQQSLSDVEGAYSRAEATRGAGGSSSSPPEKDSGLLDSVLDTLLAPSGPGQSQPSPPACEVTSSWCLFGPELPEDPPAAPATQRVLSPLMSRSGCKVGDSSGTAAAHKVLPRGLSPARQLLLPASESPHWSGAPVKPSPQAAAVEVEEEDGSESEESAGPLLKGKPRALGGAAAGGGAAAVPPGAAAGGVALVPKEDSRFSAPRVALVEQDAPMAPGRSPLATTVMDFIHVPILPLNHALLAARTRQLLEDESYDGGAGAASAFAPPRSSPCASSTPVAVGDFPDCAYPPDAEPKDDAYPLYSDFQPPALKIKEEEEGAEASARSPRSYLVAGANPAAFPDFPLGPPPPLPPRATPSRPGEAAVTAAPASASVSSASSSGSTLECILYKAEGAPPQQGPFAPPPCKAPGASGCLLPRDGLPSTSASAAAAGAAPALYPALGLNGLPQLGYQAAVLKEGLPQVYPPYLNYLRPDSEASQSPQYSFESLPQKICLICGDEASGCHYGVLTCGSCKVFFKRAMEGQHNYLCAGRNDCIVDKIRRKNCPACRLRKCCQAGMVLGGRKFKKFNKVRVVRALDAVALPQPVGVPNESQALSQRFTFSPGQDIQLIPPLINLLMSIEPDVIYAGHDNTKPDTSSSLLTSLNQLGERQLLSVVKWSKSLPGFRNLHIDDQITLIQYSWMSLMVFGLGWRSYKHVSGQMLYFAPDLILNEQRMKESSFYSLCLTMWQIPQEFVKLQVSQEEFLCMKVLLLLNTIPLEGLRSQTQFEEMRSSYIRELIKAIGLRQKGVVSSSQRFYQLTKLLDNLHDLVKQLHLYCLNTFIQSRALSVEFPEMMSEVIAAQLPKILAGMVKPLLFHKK
Estrogen receptor (Homo sapiens), sequence (P03372 whole entry, looked up): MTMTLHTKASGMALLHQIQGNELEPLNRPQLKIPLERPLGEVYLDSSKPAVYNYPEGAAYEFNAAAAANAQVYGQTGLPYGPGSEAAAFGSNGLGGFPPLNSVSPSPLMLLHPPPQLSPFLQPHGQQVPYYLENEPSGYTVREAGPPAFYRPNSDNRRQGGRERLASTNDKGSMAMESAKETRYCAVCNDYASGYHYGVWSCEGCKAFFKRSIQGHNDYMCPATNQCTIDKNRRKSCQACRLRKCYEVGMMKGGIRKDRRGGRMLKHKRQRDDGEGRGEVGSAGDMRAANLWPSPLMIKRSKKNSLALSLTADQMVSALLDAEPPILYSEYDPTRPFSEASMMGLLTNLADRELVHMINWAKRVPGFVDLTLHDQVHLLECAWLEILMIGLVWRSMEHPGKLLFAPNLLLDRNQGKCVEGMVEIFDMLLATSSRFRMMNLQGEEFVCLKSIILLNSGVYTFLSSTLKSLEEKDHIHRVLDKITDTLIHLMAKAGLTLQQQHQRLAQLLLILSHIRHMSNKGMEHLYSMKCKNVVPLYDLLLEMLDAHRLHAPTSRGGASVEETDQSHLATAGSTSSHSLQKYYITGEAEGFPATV
Estrogen receptor beta (Homo sapiens), sequence (Q92731 whole entry, looked up): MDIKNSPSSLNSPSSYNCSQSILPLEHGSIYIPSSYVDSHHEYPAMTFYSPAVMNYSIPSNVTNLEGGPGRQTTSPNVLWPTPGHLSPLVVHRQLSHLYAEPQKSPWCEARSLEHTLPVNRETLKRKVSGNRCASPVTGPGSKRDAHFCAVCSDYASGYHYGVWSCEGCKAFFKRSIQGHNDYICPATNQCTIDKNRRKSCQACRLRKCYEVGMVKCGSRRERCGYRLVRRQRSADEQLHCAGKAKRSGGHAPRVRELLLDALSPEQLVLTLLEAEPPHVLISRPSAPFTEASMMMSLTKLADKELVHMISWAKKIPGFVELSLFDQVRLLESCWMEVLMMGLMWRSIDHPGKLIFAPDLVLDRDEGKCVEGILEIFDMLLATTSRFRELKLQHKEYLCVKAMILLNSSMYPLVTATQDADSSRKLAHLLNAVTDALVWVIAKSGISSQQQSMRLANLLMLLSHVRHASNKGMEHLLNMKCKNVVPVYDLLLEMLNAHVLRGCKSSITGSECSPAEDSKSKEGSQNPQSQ
Thyrotropin-releasing hormone receptor (Homo sapiens), sequence (P34981 whole entry, looked up): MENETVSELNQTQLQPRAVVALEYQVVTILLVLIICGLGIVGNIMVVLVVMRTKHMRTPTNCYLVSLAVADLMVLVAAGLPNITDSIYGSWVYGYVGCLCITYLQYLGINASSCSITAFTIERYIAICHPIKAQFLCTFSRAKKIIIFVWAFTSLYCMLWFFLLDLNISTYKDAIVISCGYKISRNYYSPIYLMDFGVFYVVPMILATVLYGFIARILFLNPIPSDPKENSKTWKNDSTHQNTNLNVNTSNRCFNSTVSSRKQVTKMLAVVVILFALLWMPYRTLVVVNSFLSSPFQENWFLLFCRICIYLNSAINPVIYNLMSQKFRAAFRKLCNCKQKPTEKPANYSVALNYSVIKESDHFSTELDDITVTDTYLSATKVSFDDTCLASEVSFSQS
Androgen receptor (Homo sapiens), sequence (P10275 whole entry, looked up): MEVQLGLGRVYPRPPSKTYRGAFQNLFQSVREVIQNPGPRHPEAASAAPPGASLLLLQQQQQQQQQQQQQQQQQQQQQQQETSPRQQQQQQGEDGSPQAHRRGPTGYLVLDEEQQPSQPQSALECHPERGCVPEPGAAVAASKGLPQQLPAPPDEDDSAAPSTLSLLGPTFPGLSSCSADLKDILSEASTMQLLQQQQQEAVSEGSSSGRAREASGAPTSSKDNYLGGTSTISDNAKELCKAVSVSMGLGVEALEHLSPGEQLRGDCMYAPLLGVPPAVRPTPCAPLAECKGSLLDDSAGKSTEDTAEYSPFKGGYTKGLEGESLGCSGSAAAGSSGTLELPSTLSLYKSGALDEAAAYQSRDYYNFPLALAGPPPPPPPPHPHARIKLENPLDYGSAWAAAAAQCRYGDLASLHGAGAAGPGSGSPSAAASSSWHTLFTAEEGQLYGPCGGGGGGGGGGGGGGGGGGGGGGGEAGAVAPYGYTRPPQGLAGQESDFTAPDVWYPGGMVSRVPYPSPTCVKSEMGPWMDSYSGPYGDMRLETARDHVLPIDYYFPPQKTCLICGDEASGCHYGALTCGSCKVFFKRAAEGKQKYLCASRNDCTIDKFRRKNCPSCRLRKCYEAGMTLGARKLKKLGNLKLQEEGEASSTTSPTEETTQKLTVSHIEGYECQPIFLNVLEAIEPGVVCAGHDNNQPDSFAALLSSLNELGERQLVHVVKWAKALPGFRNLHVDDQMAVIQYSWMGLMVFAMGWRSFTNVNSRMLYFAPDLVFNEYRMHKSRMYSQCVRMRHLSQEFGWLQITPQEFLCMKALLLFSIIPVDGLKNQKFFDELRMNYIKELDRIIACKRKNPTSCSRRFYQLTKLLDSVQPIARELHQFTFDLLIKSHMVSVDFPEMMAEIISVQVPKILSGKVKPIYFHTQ

Consider `O=C(c1ccc(O)cc1)c1ccc(O)cc1`, for which the values for the Potency in experiment [1], in experiment [6] and in [10] were 6.11 µM (active), 21.7 µM (active) and 48.6 µM (active), respectively. The Potency result in experiment [2], in [3], in experiment [4], in experiment [5], in [7] and in experiment [8] was “inactive” throughout. Also, the Potency result in experiment [11], in experiment [12] and in experiment [15] was “inactive” each time. Further, the result in experiment [9], in experiment [13] and in [14] was inactive.
As for `N#CCCNCCC#N`, the Potency entry in [16], in [5], in experiment [6], in [17], in experiment [8] and in [10] was “inactive” each time. Further, the Potency entry in [18], in [19], in [12] and in [15] was “inactive” each time. The molecule was classed as inactive in experiment [9], in experiment [13] and in [14].
For the molecule `CCCCCCCCCCCCCCCC(=O)OC/C=C(C)/C=C/C=C(C)/C=C/C1=C(C)CCCC1(C)C`, the Potency entry in [20], in experiment [17], in experiment [7], in [8], in [10] and in experiment [18] was “inactive” in each case. For the same molecule, the Potency result in experiment [19], in experiment [11], in experiment [12] and in experiment [15] was “inactive” throughout. Further, the molecule was called inactive in experiment [9], in experiment [13] and in [14].
With `Cc1ccc(O)c([C@H](CCN(C(C)C)C(C)C)c2ccccc2)c1`, the Potency result in experiment [1], in experiment [2], in experiment [17], in [7], in experiment [10] and in [11] was “inactive” in each case. Also, in experiment [12], the Potency entry was “inactive”. Further, in experiment [20], the Potency was 26.6 µM (active). Besides, the call in [9], in [13] and in experiment [14] was inactive.
For the molecule `CCCCc1cc2ccccc2c(OCCN(C)C)n1`, the Potency entry in experiment [3], in experiment [17], in [7], in [8], in experiment [19] and in [11] was “inactive” each time. Besides, the Potency result in [12] and in [15] was “inactive” throughout. The call in [9], in experiment [13] and in experiment [14] was inactive.
Consider `CC(Cc1cccc(C(F)(F)F)c1)NCCOC(=O)c1ccccc1` (stereo not given), for which the Potency entry in [3], in experiment [5], in [17], in experiment [7], in experiment [8] and in experiment [10] was “inactive” throughout. For the same molecule, the Potency result in experiment [18], in [19] and in experiment [12] was “inactive” in each case. The result in experiment [9] and in experiment [13] was inactive.
For the molecule `Cc1nc2ccccc2n1Cc1ccc(Cl)cc1`, the Potency entry in [1], in [5], in [6], in [11] and in experiment [12] was “inactive” in each case. For the same molecule, the Potency in experiment [8] and in [10] was 13.3 µM (active) in each case. In addition, the call in experiment [9] and in [13] was inactive.
For the molecule `CN(C)CC[C@@H](c1ccc(Br)cc1)c1ccccn1`, the Potency entry in experiment [16], in experiment [6], in experiment [8], in experiment [10], in [19] and in experiment [11] was “inactive” in each case. For the same molecule, the outcome in experiment [9] and in experiment [13] was inactive. Moreover, the Potency in experiment [18] is 2.66 µM (active).
As to `CN1CCC(OC(c2ccccc2)c2ccccc2)CC1`, the Potency result in experiment [3], in [20], in experiment [5], in experiment [6], in experiment [17] and in [7] was “inactive” in each case. Further, the Potency result in experiment [8], in [10], in experiment [11], in [12] and in experiment [15] was “inactive” each time. Moreover, the molecule was called inactive in experiment [9], in experiment [13] and in [14].
As to `Cc1cc(CC(=O)O)c(C)n1-c1ccc(Cl)cc1`, the Potency result in experiment [1], in [3], in experiment [5], in [17], in [7] and in experiment [8] was “inactive” throughout. Further, the Potency result in [10], in experiment [18], in [19], in [11], in [12] and in experiment [15] was “inactive” throughout. In addition, the Potency in [20] was 10.6 µM (active). Further, the molecule was classed as inactive in experiment [9], in experiment [13] and in experiment [14].
Turning to `Oc1ccc2c(c1)OCO2`, the Potency result in experiment [3], in experiment [5], in experiment [6], in [17], in experiment [7] and in experiment [19] was “inactive” in each case. For the same molecule, the Potency entry in experiment [11] and in [12] was “inactive” in each case. The outcome in [9] and in [13] was inactive.
For `CN(C)C/C=C(/c1ccc(Br)cc1)c1cccnc1`, the Potency entry in [20], in experiment [5], in [17], in experiment [7], in experiment [8] and in experiment [10] was “inactive” throughout. Besides, the Potency entry in experiment [19], in [11], in experiment [12] and in [15] was “inactive” each time. The molecule was classed as inactive in experiment [9], in [13] and in [14].
